mcGAS MS inh = inhibitors of mouse cGAS | Q8C6L5 | recombinant mouse cGAS, cGAMP by RapidFire MS | inhibition, % at 12.5 µM | 130,000 compounds, 0.18% hits | AID 1259397;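 active = inhibition of cGAS enzyme activity at or above 60%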;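 note: enzyme stimulated by 45 bp dsDNA with ATP and GTP substrates; cGAMP share of summed cGAMP plus half ATP and half GTP signals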
Target sequence (Q8C6L5 whole entry, looked up): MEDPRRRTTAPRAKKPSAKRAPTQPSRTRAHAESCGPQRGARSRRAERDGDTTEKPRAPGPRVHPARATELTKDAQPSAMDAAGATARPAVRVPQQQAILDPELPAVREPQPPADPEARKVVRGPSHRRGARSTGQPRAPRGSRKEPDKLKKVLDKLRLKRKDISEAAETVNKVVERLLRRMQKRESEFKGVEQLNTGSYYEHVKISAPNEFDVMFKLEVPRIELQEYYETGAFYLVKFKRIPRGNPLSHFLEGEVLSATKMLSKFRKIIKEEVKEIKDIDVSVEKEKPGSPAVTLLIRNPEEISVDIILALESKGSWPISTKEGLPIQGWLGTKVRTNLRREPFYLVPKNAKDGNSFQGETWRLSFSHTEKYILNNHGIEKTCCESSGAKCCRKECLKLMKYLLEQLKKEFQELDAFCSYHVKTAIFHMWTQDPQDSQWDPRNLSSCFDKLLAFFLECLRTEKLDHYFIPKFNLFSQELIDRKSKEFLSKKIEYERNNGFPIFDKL
Numbers without * were called inactive; ! = a repeat was not active. The sample as a whole holds a higher share of hits than the screen did.

COC(=O)c1ccc(C(=O)N2CCOC(Cc3cccc(F)c3)C2)cc1 (stereo unspecified) was read as mcGAS MS inh -7.
Screening Cc1nc2c(cc(OS(=O)(=O)c3cccs3)c3ccsc32)s1 returned mcGAS MS inh 62*.
`NCCCCC(=O)N1CCOC(c2ccc(Cl)cc2)C1` (stereo unspecified) gave mcGAS MS inh -2.
For Cc1[nH]n(-c2nc3ccccc3s2)c(=O)c1C=NC1CCN(Cc2ccccc2)CC1 the results were mcGAS MS inh -6.
Screening O=S(=O)(/C=C/c1ccccc1)Nc1ccnn1C1CCCC1 returned mcGAS MS inh -5.
CC1c2[nH]c3ccccc3c2CCN1C(=O)CCCc1nc(C(C)(C)C)no1 (stereo unspecified) was read as mcGAS MS inh -48.
For NS(=O)(=O)c1ccc(Sc2ccc3c(c2)OCCO3)nc1 the results were mcGAS MS inh -13.
For CN(Cc1ccc(-c2nc(-c3ccncc3)cc(=O)[nH]2)cc1)Cc1ccoc1 the results were mcGAS MS inh -19.
Cc1onc(-c2ccccc2)c1C(=O)N1CCC(O)(CN(C)C)C1 (stereo unspecified) was read as mcGAS MS inh -18.
Screening CN1C(=O)CC(C(=O)Nc2ccccc2)SC1=Nc1ccc(Cl)c(C(F)(F)F)c1 (stereo unspecified) returned mcGAS MS inh -7.
O=c1c(O)c(-c2ccccc2)oc2cc(O)ccc12 was read as mcGAS MS inh -8.
O=C(NCC1CCN(C2CC2)C1)c1cc(C2CC2)nc2ccccc12 (stereo unspecified) was read as mcGAS MS inh -19.
For COC1CCN(c2ccc(N)cc2C(F)(F)F)CC1 the results were mcGAS MS inh -8.
CCOc1ccc(C(=O)c2nc3c(n2O)CCCCC3)cc1OCC was read as mcGAS MS inh -3.
For CCCC(=O)N1CCCCC1C(=O)NC1CCc2ccccc21 (stereo unspecified) the results were mcGAS MS inh 1.
`O=C1C=CC(=O)N1c1cc(Cl)cc(Cl)c1` gave mcGAS MS inh 67*.
`CC(C)(O)CCOc1ccccc1S(=O)(=O)C(F)(F)F` gave mcGAS MS inh 72*.
Screening Nc1ncc(Br)s1 returned mcGAS MS inh 14.
Screening CCc1nnc2n1Nc1nc3ccccc3nc1S2 returned mcGAS MS inh 10.
For C=CCn1c(SCC(=O)c2[nH]c(C)c(C(C)=O)c2C)nc2sc3c(c2c1=O)CCC3 the results were mcGAS MS inh -24.
Screening Cc1nn(CC(=O)NC(=O)c2cccn2C)c(C)c1[N+](=O)[O-] returned mcGAS MS inh 2.
C/C(=N/OC(=O)c1ccccc1C)c1ccc(Cl)cc1Cl was read as mcGAS MS inh -2.
Screening CC(C)c1nc(NC(=O)c2ccc(CNC(=O)C(C)(C)C)cc2)n[nH]1 returned mcGAS MS inh 77*.
Screening CC(C)(C)C1CCC(NC(=O)C2CC=CCC2C(=O)N2CCN(c3ccccn3)CC2)CC1 (stereo unspecified) returned mcGAS MS inh -5.
Cc1cc(C)cc(CN2C(=O)NC3(CCOc4ccccc43)C2=O)c1 (stereo unspecified) was read as mcGAS MS inh -5.
CCCC(=O)N(c1ccc2oc(C)c(C(C)=O)c2c1)S(=O)(=O)c1ccccc1 was read as mcGAS MS inh -3.
Screening O=C(Nc1ccc2c(c1)CN(Cc1cccn1-c1cccnc1)CC2)C1CCCO1 (stereo unspecified) returned mcGAS MS inh 1.
Screening COc1ccc(CCNC(=O)c2cc3ccccc3oc2=O)cc1OC returned mcGAS MS inh -3.
`Cc1ccc(-c2cnc(CCC(=O)N3CCc4ccccc4C3)o2)cc1C` gave mcGAS MS inh 78*.
Screening Fc1ccccc1N1CCN(Cn2[nH]c(-c3ccccc3)nc2=S)CC1 returned mcGAS MS inh 5.
For Cc1cccc(N2CCN(Cn3nc(-c4cccs4)oc3=O)CC2)c1 the results were mcGAS MS inh 2.
`CCc1ccc2nc(N3CCN(C(=O)C4CCCN4S(C)(=O)=O)CC3)sc2c1` (stereo unspecified) gave mcGAS MS inh 6.
For CN(C)c1ncccc1CNC(=O)c1ccc(-c2ncn[nH]2)cc1 the results were mcGAS MS inh -12.
Screening CCC(=O)Nc1ccc(C(=O)Cn2cc(Br)cn2)cc1 returned mcGAS MS inh -1.
CC(=O)c1ccc(N2CCN(Cn3nc(C)n(-c4cccc(C)c4)c3=S)CC2)cc1 was read as mcGAS MS inh 0.
Cc1cc(N2C(=O)c3oc4ccccc4c(=O)c3C2c2cccc(Cl)c2)no1 (stereo unspecified) was read as mcGAS MS inh -1.
Screening Cc1nnc2sc(-c3ccccc3NC(=S)NC(=O)c3cc4ccccc4o3)nn12 returned mcGAS MS inh 71*.
CCOC(=O)Cn1nc(C)c(C)c(C#N)c1=O was read as mcGAS MS inh -7.
`O=C1CN(S(=O)(=O)c2cccc(C(=O)N3CCN(Cc4ccccc4F)CC3)c2)CCN1` gave mcGAS MS inh -6.
`Cc1ccccc1OC1CN(C(=O)CSc2ncccn2)C1` gave mcGAS MS inh -19.
Cc1ccn2cc(C(=O)N(Cc3ccc(F)cc3)CC3CCCO3)nc2c1 (stereo unspecified) was read as mcGAS MS inh -8.
Screening Cc1ccc(-n2nnc3c(=O)n(CC(=O)Nc4cc(C)on4)cnc32)cc1 returned mcGAS MS inh 4.
Screening CC(C)(C)C1CCC(=NOC(=O)c2cccs2)CC1 (stereo unspecified) returned mcGAS MS inh 0.
For O=C(NCCSCc1ccccc1F)c1cc(Cl)c2c(c1)OCCO2 the results were mcGAS MS inh 6.
For CCN(CC)CCCC(C)Nc1c2ccc(Cl)cc2nc2ccc(OC)cc12 (stereo unspecified) the results were mcGAS MS inh 68*!.
`O=C(NC(N1CCCC1=O)(C(F)(F)F)C(F)(F)F)c1ccco1` gave mcGAS MS inh -7.
For C=CCn1cc(CNC(C)(C)CN2CCCC2)c(C)n1 the results were mcGAS MS inh -10.
For COc1cccc(OCCCCOc2ccc3ccccc3c2)c1 the results were mcGAS MS inh -5.
Cc1nccn1-c1ccc(-c2cccc3cccnc23)nn1 was read as mcGAS MS inh -7.
For Cc1ccc([N+](=O)[O-])cc1N=Cc1nc(-c2ccccc2F)oc1O the results were mcGAS MS inh 81*.
`N#Cc1cccc(NN=C2CCN(c3ccc(F)cc3)CC2)c1` gave mcGAS MS inh 89*.
CC(=O)Nc1cccc(-n2nnn(CN3CCOCC3)c2=S)c1 was read as mcGAS MS inh 0.
Screening CCc1nc(CN(C)C(=O)NC2CCCOc3ccc(F)cc32)cs1 (stereo unspecified) returned mcGAS MS inh -6.
`CN(C)C(=O)C1CCCN1Cn1[nH]c(-c2ccccc2)nc1=S` (stereo unspecified) gave mcGAS MS inh 17.
O=C(NCC(O)c1ccc(F)cc1)Nc1ccc2c(c1)CCCO2 (stereo unspecified) was read as mcGAS MS inh 9.
Screening O=c1cc(CCn2cccn2)nc(-c2ccc(CN3CCC[C@@H]3CO)cc2)[nH]1 returned mcGAS MS inh 89*.
For COc1ccc(OC)c(S(=O)(=O)NCc2ccccc2CN2CCCCC2)c1 the results were mcGAS MS inh -4.
For Cc1cnn(C(C)C(C)NCCS(=O)(=O)C(F)(F)F)c1 (stereo unspecified) the results were mcGAS MS inh 49.
Screening CCN(CC)CCNc1nc2c(F)cccc2s1 returned mcGAS MS inh -29.
`CCn1c(C2CCCNC2)nn(Cc2cc(=O)n3cc(C)sc3n2)c1=O` (stereo unspecified) gave mcGAS MS inh -6.
